# Assay results: the supplement of paper PMC6555819
# Experiments:
# Test in all cases: PBM binding z-score (relative to random genomic background probes); higher = stronger binding; sequences stand for … in GC…GCGATTGACAGCGTAGAATGAAGG
# [1] = tested on: FXR:RXRa (NR concentration 270 nM, RXRa partner concentration 90 nM)
# How it was run: (§1)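 Binding z-scores take random background probes as their reference. They come from custom Agilent 4×180K protein-binding microarrays incubated 1 h with ligand-free nuclear receptor dimers, with antibodies against each partner (one per run) detecting binding. Scanned fluorescence was regression-normalized.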
# [2] = tested on: LXRa:RXRa (NR concentration 270 nM, RXRa partner concentration 90 nM)
# How it was run: as §1
# [3] = tested on: LXRa homodimer (NR concentration 270 nM)
# How it was run: as §1
# [4] = tested on: LXRb:RXRa (NR concentration 270 nM, RXRa partner concentration 90 nM)
# How it was run: as §1
# [5] = tested on: LXRb homodimer (NR concentration 270 nM)
# How it was run: as §1
# [6] = tested on: PPARa:RXRa (NR concentration 270 nM, RXRa partner concentration 90 nM)
# How it was run: as §1
# [7] = tested on: PPARg:RXRa (NR concentration 180 nM, RXRa partner concentration 90 nM)
# How it was run: as §1
# [8] = tested on: PPARg:RXRa 270nM:90nM, anti-RXR (NR concentration 270 nM, RXRa partner concentration 90 nM)
# How it was run: as §1
# [9] = tested on: PPARg:RXRa 30nM:10nM, anti-RXR (NR concentration 30 nM, RXRa partner concentration 10 nM)
# How it was run: as §1
# [10] = tested on: PPARg:RXRa 90nM:30nM, anti-RXR (NR concentration 90 nM, RXRa partner concentration 30 nM)
# How it was run: as §1
Sequence,PBM binding z-score [1],PBM binding z-score [2],PBM binding z-score [3],PBM binding z-score [4],PBM binding z-score [5],PBM binding z-score [6],PBM binding z-score [7],PBM binding z-score [8],PBM binding z-score [9],PBM binding z-score [10]
CTCGAAAGGCCGTGCTCAGGTGAGTATACCAAAC,-0.251,-0.522,-0.406,-0.298,-0.835,-0.342,-0.381,-0.723,-0.648,-0.958
ACTATTAGTTGAGACGAGGGCAGCCGATAGGTTG,0.474,-0.24,-0.315,-0.195,0.184,-0.0872,0.689,-0.013,0.136,-0.0374
TCTAATAGTTGATTAGGGCAACCGAAACAGCGGA,-0.0644,0.461,-0.078,0.136,-0.225,1.23,0.375,1.85,3.3,2.53
ACTAGTTGGTCAGTTGAGGTCACACACAATTCGG,3.26,3.93,3.56,3.58,0.939,4.12,2.13,2.59,0.914,1.69
TCAGACAGGTGAAGGAAACTCAGGTACGCAGTCG,0.911,1.04,0.00488,0.561,0.0545,1.05,0.717,2.37,4.29,3.32
GGAGCGAGGGCAAGTTGATAGCAGAGTTTGATGG,0.394,0.0427,-0.544,0.219,-0.594,0.728,0.238,0.276,-0.604,-0.121
CCTTACGGGTCACTCCAGGTTATAGGATCGGAGT,4.94,7.84,1.93,5.04,-0.0329,4.39,3.38,3.76,1.12,2.6
CAACCAAGGTGAACAAGGTCGTTGATTACTATTC,1.58,1.48,0.275,2.09,-0.212,2.67,1.33,1.41,0.118,0.789
CGAACTAGGTCAGAACAGGACAGTAAAGGATGAT,1.48,0.875,-0.0273,0.738,-0.326,3.33,5.37,4.63,1.83,3.65
TCATATAGGTAAAGATGAAAGTCGAACGATATGA,0.255,0.326,-0.224,0.183,-0.264,0.972,1.38,2.08,3.79,3.02
TCTAGCATGCCAGAGGGTCACTCAAGAGGTACGG,0.892,0.929,-0.463,1.43,-1.1,2.5,1.02,1.69,1.89,1.76
CCTACTGGGCCATTCAGAGGTCCTTGATCATATG,-0.359,-0.572,-0.215,-0.597,-0.529,0.27,0.118,0.194,-0.728,-0.16
CAAACTAGGTCCCCGGAAGGTCAAAGTCCGCATG,2.38,3.13,2.88,2.9,0.475,3.7,2.01,2.86,0.494,1.63
CCTAGCAGGCCAATCTGGGACACTCAAGGCTTGA,0.127,-0.43,-0.779,-1.13,-0.814,-0.0365,0.255,-0.496,-0.884,-0.673
TTACCAAGGTGATCTGAGGTCGTTGATCCAACTC,1.9,3.07,0.554,1.78,-0.164,1.78,0.169,0.846,0.216,0.651
CATAGCAGGCCAATCTGGGTCACTCAAGGCTTGA,0.72,1.46,-0.00669,0.604,0.0178,3.01,2.72,2.73,0.652,2.05
GCAGACAGGTGACACGCAGGTAACTCAGGGTGGC,-0.0725,-0.255,-0.585,-0.69,-1.06,0.614,0.69,-0.241,-0.412,-0.395
CGTCCAAGGTTAATGCTAGGTCAGTGAAAGCATT,1.98,4.46,1.76,2.28,-0.518,2.21,0.161,0.685,-0.233,0.133
GCTGCTAGGTCAGGTTTGTCAGCTAACGGGTACG,0.8,0.465,-0.141,0.304,-0.389,0.943,0.265,0.692,-0.284,0.389
AGAATGAGGTTATACGTAGATAAGGGAAGAAAGT,2.05,1.86,-0.00161,1.56,0.00672,3.3,2.47,2.07,1.02,1.67
TGGCCTAGGTCATTCAGGGGCCAGTATAGAAAGC,4.69,3.39,0.183,2.3,0.0581,3.59,2.15,2.33,0.133,1.5
CGTCGAAGGTCAAAGGTCAGTGAAGAGATGACGG,8.44,6.95,3.31,6.62,1.89,7.42,10.4,8.74,7.87,8.95
ATCTCTAGGTAAAGTTCAGTGAAAGATCGATAGA,1.38,2.08,1.69,1.3,0.964,2.35,3.26,4.38,2.33,3.93
